# Screening data from PubChem BioAssay.
# CHT inh – inhibitors of human choline transporter CHT | Q9GZV3 | CHT-expressing cells, membrane potential dye, choline response; hits give low values | B-score at 10 µM | 310,000 compounds, 0.86% hits;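 active = B-score over 3 SD under the library average, and starting fluorescence ratio not unusually high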;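 note: choline stimulus applied at its EC90 after an EC20 pre-addition; B-score computed on integrated fluorescence ratio after choline addition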
# CHT PAM – human CHT allosteric activation; 310,000 compounds, 0.49% hits; B-score at 10 µM; Q9GZV3; CHT-expressing cells, membrane potential dye, choline EC20; hits give high values; LV-AA mutant CHT in HEK293 cells;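 active = initial fluorescence not abnormally high and integrated response B-score, plate-corrected, over 3 SD above library mean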
# ANO1 block – inhibitors of mouse TMEM16A calcium-activated chloride channel; Q8BHY3; 310,000 compounds, 1.2% hits; normalized B-score (activity score, 25-100; higher = stronger inhibition) at 10 µM; HEK293 TMEM16A/YFP iodide influx fluorescence, ionomycin; AID 588511;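 active = ratio plate-corrected score three or more library SD toward inhibition, starting fluorescence score within five deviations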;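 note: score derived from kinetic fluorescence span divided by baseline fluorescence per well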
# ANO1 activ – activators or potentiators of mouse TMEM16A chloride channel | Q8BHY3 | HEK293 TMEM16A/YFP-H148Q/I152L, iodide quench fluorescence; hits give low values | B-score at 10 µM | 340,000 compounds, 0.3% hits | AID 623877;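 active = fluorescence-ratio B-score plate-corrected deviation score at least 3 library SD below zero, with starting fluorescence score within 5 deviations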;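 note: channel opened by trigger with iodide after compound preincubation; score built on the fluorescence ratio of max minus min over baseline; more negative score means more quench and so TMEM16A activation or potentiation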
# CHT act confirm – confirmation of human choline transporter (CHT) activators; shares compounds with CHT PAM; CHT-expressing cells, membrane potential dye fluorescence (FDSS); % of choline EC20–EC90 response window; HEK293 expressing CHT LV-AA mutant; choline added at its EC20; activation, % at 10 µM; 2,500 compounds, 91% hits;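 active = primary screen active, with duplicate mean activation above negative control mean plus 3 SD, cut at about 11% in these data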
# HEK293 MP dye – counter-screen for CHT activators: effect in parental HEK293 cells | shares compounds with CHT PAM | membrane potential dye fluorescence (FDSS); measured after EC20 choline addition | ratio readout change at 10 µM, hits read low | 2,500 compounds, 62% hits;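 active = duplicate-averaged ratio beyond 3 SD from buffer wells, up or down, though filed actives are nearly all decreases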
# * = called active by the depositor; i = inactive; · = not tested or not shown. Shown are actives, neighbours in structure and some others; about 2.3% of the full set was active somewhere.
SMILES,CHT inh,CHT PAM,ANO1 block,ANO1 activ,CHT act confirm,HEK293 MP dye
Cc1cc[n+](CC[n+]2ccc(C)cc2)cc1,i,i,i,i,·,·
NNC(=O)c1ccc(COc2ccc(Br)cc2)o1,i,i,i,i,·,·
Cc1nnc(N2CCOCC2)c2nn(-c3cccc(Cl)c3)c(C)c12,i,i,i,i,·,·
COc1ccc(C[C@H]2CN3C(=NC[C@@H]3Cc3ccccc3)N2CCNC(=O)CCC2CCCCC2)cc1,i,9.6*,i,i,20*,i
CN1CCN(c2nc3ccccn3c(=O)c2C=O)CC1,i,6.3*,i,i,48*,-45*
COc1c(O)c(=O)n2c3ccccc3c3ccnc1c32,i,i,i,i,41*,i
Cc1cccn2c(=O)c3cc(C(=O)N4COCC4(C)C)sc3nc12,i,i,i,i,35*,-30*
CN1CCN(CC(=O)Nc2cc(N(C)C)nc3ccccc23)CC1,i,i,i,i,38*,-40*
CCOC(=O)C1CCN(Cc2cc(Cl)c3ccccc3c2O)CC1,i,i,i,i,·,·
CSc1cccc(NC(=O)CN(C2CCCCC2)S(C)(=O)=O)c1,i,8.9*,i,i,42*,i
O=C(OCCOc1cccc(Cl)c1)c1ccc2ncsc2c1,i,i,i,i,·,·
O=C(NCc1ccco1)c1ccc2c(c1)S(=O)(=O)c1ccccc1C2=O,i,8.6*,i,i,30*,i
O=c1c(-c2ccc(Cl)cc2)c[nH]n1-c1ccccc1,i,i,i,i,·,·
Cc1nn(-c2ccccn2)c2nc(-c3cccs3)cc(C(=O)NCc3ccco3)c12,i,i,i,i,19*,i
CN(C)Cc1cc(C(C)(C)C)cc(C(C)(C)C)c1O,i,i,i,i,·,·
COc1cccc(-c2nc(CS(=O)(=O)CC(=O)Nc3ccc(C(C)=O)cc3)c(C)o2)c1,i,i,i,i,·,·
CCC(C)C(NC(=O)C1CCC(C)CC1)C(=O)Nc1ccc(OC)cc1OC (stereo not given),i,i,i,i,·,·
CCOC(=O)c1c(NS(=O)(=O)Cc2ccccc2)sc2c1CCCC2,i,i,i,i,·,·
Clc1ccc(-c2csc(=Nc3cccnc3)n2CCCn2ccnc2)cc1Cl,i,i,i,i,·,·
Cc1ccc(-c2ccc(C(=O)NCCCNC(=O)c3cnccn3)o2)cc1Cl,i,i,i,i,·,·
Cc1cccn2c(=O)c3cc(C(=O)NC4CCCC4)c(=N)n(C4CCCC4)c3nc12,i,i,i,i,34*,-39*
COC(=O)CNC(=O)CN1c2cccc3cccc(c23)S1(=O)=O,i,i,i,i,·,·
Cc1ccccc1Nc1c(-c2ccc(N3CCOCC3)cc2)nc2ncccn12,i,i,i,i,25*,-53*
Cc1nc2c(C)[n+](CC(=O)c3ccccc3)ccc2n1C,i,i,i,i,44*,-38*
COc1ccc(-c2noc(CN3CCCCC3c3nccn3C)n2)cc1 (stereo not given),i,11*,i,i,49*,i
SMILES,CHT inh,CHT PAM,ANO1 block,ANO1 activ,CHT act confirm,HEK293 MP dye
O=[N+]([O-])c1cc(Cl)cc(C2=NCCN2)c1,i,i,i,i,49*,-55*
COc1ccc2c(c1)C(CC(=O)NN)CCC2 (stereo not given),·,·,·,i,·,·
CC[N+](C)(C)CCN(Cc1ccc(Cl)cc1)c1ccccn1,i,i,i,i,·,·
c1cncc(-c2nc(NCCCN3CCOCC3)c3c4c(sc3n2)CCC4)c1,i,6.9*,i,i,24*,-47*
Cc1cc(/C=C2/C(=N)N3C(=NC2=O)SN=C3S(C)(=O)=O)c(C)n1-c1ccccc1F,i,7.6*,i,i,-17,i
O=C(NNC(=S)Nc1cccc(C(F)(F)F)c1)c1cccc(Cl)c1,i,i,i,i,·,·
